M1 PAM – positive allosteric modulators of human M1 muscarinic receptor; activation, % at 3 µM; AID 588819; CHO-K1 hM1, Fluo-8 calcium fluorescence, ACh EC20; 0% = ACh EC20, 100% = maximal ACh; P11229; 0.088% of 360,000 active; in the data active means activation above about 19%, passing the limit was not always enough
Target sequence (P11229 whole entry, looked up): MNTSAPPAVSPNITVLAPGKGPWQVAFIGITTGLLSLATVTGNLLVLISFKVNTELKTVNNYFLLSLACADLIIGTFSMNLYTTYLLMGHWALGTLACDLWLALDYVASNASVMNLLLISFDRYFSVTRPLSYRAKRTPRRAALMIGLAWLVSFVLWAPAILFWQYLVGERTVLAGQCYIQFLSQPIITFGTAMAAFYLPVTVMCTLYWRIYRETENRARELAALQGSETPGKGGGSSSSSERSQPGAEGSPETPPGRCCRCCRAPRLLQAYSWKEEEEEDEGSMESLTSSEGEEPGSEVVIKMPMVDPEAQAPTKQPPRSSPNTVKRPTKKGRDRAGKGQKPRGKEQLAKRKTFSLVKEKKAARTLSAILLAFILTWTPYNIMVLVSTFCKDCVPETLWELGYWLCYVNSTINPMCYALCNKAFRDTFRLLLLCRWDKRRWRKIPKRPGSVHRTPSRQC
CHO-K1 Ca antag – counter-screen for M1 antagonists: effect in parental CHO-K1 cells; ATP-induced calcium, Fluo-8 fluorescence; 0.6% of 360,000 active; inhibition, % at 3 µM;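 active means inhibition above a per-plate cutoff, the plate's mean sample inhibition plus 3 SD, cut at about 24% in these data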;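 further: 0% = DMSO plus EC80 ATP and 100% = DMSO alone without ATP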
M1 ag – activates human CHRM1 receptor. P11229. CHO-K1 hM1, Fluo-8 calcium fluorescence, agonist mode; 0% DMSO, 100% acetylcholine EC100. activation, % at 3 µM. 0.33% of 360,000 active. AID 588814;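 active means activation above the run's mean compound activation plus 3 SD, cut at about 16% in these data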;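 further: peak over basal fluorescence ratio within a 140 s kinetic read after compound addition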
M1 PAM parental – M1 PAM counterscreen hit in parental CHO-K1 cells | AID 602247 | ATP EC20, Fluo-8 calcium fluorescence; 0% at ATP EC20, 100% at ATP max | activation, % at 3 µM | 0.02% of 360,000 active;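 active means activation above the run cutoff, the mean activation of all test compounds plus 3 SD, cut at about 40% in these data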;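 further: peak over basal fluorescence ratio in a 140 s read after ATP addition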
CHO-K1 Ca ag – M1 agonist counterscreen hit in parental CHO-K1 cells. Fluo-8 calcium fluorescence; scaled to maximal ATP response, vehicle zero. activation, % at 3 µM. 0.48% of 360,000 active. AID 602248; in the data active means activation above about 15%;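 further: untransfected CHO-K1 host cells lacking M1 receptor as counterscreen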
M1 antag – antagonists of human M1 muscarinic receptor. CHO-K1 hM1, Fluo-8 calcium fluorescence, ACh EC80 antagonist. inhibition, % at 3 µM. 1.3% of 360,000 active;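 active means percent inhibition above its own plate's cutoff, namely the mean of that plate's compound wells plus 3 SD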;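 further: peak over basal fluorescence ratio during 140 s after agonist addition; 0% = ACh EC80 plus DMSO and 100% = DMSO alone without agonist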
Starred values were filed as active, the others as inactive. This is a sample that favours compounds with a hit; in the whole collection about 2.3% have one here.

SMILES	M1 PAM	CHO-K1 Ca antag	M1 ag	M1 PAM parental	CHO-K1 Ca ag	M1 antag
CSc1ccc(CN2CCC(C)(Oc3ccc(-n4ccnc4)cc3)C2)cc1 (configuration not stated)	-29	-8	-8	-3	5	58*
Cc1cccc2c1N(CCOc1ccc(C(C)(C)C)cc1)C(=O)C2=O	-7	5	21*	-4	0	-1
CCC(=O)N1CCN(c2ccc(NC(=O)c3cc4ccccc4o3)cc2Cl)CC1	-20	23	2	-9	10	18*
CN(C)CCO[C@@H](c1ccc(Cl)cc1)c1ccccn1	-27	4	-9	-21	0	44*
COc1ccc(/C(N)=N/OC(=O)CCc2ccccc2)cc1OC	3	4	-6	-1	0	2
Clc1cccc2sc(-c3nnc(-c4ccccc4)o3)c(Cl)c12	-2	26*	-3	-7	0	4
Cc1c(C)c2ccc(OCC(=O)N(C)C3CCS(=O)(=O)C3)c(C)c2oc1=O (configuration not stated)	6	20	-2	-6	0	-11
COc1ccc(C2=CSC3=NCCN23)cc1OC	-4	-2	-3	10	0	8
CCOc1cc(CNCCc2ccc(S(N)(=O)=O)cc2)cc(Cl)c1OCc1ccccc1	-19	-14	7	0	21*	32
CCN=C1SC(C(=O)Nc2cccc(Cl)c2)CC(=O)N1CC (configuration not stated)	-9	5	0	7	7	38*
Cc1cc(C)c(O)c(NC(=S)NC(=O)Cc2ccccc2)c1	8	-6	19*	20	7	-11
Cc1c(C=C(C#N)c2ccc([N+](=O)[O-])cc2)c(=O)n(-c2ccccc2)n1C	-21	-9	-7	9	0	30*
Cc1cc(NC(=O)c2ccc(Cl)cc2)n(CCC#N)n1	5	7	0	8	16*	-2
O=C(c1ccc(F)cc1)N1CCN=C1c1ccccc1	-1	-6	-4	1	0	1
CCC(C(=O)OCC(=O)C1(O)CCC2C3CCC4=CC(=O)CCC4(C)C3C(O)CC21C)C(C)C (configuration not stated)	-30	-15	-2	-1	4	84*
Cc1ccc(OCC(=O)N2CCCCC2)c(Br)c1	27*	-16	-1	7	0	-23
CC(C)C(=O)Nc1ccc(NC(=O)c2ccc(COc3ccccc3)cc2)cc1	0	1	-3	5	0	0
CCNc1nc(SCC(=O)Nc2ccc(Cl)c(Cl)c2)nc(N2CCOCC2)n1	5	-8	2	-6	3	-7
CN(C)CCC1c2ccc(Cl)cc2CCc2cccnc21 (configuration not stated) (tested in a mixture with another compound)	-28	-4	-11	4	8	49*
O=C(CSc1nc(-c2ccco2)cc(C(F)(F)F)n1)Nc1ccc2c(c1)CCC2	6	5	0	-5	0	-27
COc1ccccc1N(C)S(=O)(=O)c1ccc(C(=O)NCc2ccccc2CN2CCCC2)cc1	-14	-14	-6	13	4	36*
COc1ccc(CC2(CO)COc3ccccc3C2=O)cc1 (configuration not stated)	4	-12	-4	28	2	-13
CNC(=S)NNC(=O)c1cn(C)nc1C	6	24*	0	-15	-1	7
CCC(C)N1CCNCC1 (configuration not stated)	5	25*	-7	-14	0	-9

Screening data as filed in PubChem BioAssay.
